# Measured values taken from the OligoGym collection.
# Molecular target: CYB5RL
# Test: pooled miR-30 sensor sort-seq; sequence = guide strand
# Conditions: shRNA
# Note: reference of the scale not given here.
row,Sequence,sensor-assay potency score (higher = more potent)
1,TTTATAGAAGAAATCTCCGAAA,-0.391
2,TAGAGCAAACCGGACACGGTAG,-0.685
3,TTAATTAACACTTCAAAGTATC,-1.17
4,TTTAATTAGGTCCTGGCCCAGG,-0.401
5,TCTAAGTCATCTACTATCCCTC,0.024
6,TAGGTGTCCTTAGTGAGCCTGT,0.0964
7,TTAACACTTCAAAGTATCCTTC,0.251
8,TTCCTCAGTGTCGTCGTCCTCT,-0.09
9,TAGAGGTCAAACACACAGGGTG,-0.0487
10,TAGCACTTAATTAACACTTCAA,0.518
11,TTTCTCTTGGTAACTCCAGGGA,-0.389
12,TTCTCTTGGTAACTCCAGGGAA,-0.56

# Molecular target: CYBRD1
# Test: as above
# Conditions: shRNA
row,Sequence,sensor-assay potency score (higher = more potent)
1,TTTAACTCTGAATCTGATTTGT,-0.198
2,TTATTTCAAGAAACCATCCTTT,0.251
3,TACTTCATTGTTTAACTCTGAA,-0.114
4,TTTATATTAATCACATCCTTTC,-0.692
5,TATCAGTCCAACCCAGCTGTGC,-0.838
6,TTTTCCTTGCTGCTACTTCATT,-1.57
7,TATATTGTTAACATTGTGGTTC,0.299
8,TAGAGCTAGTTTTGAAACGTGA,0.234
9,TTAACTCTGAATCTGATTTGTC,-0.16
10,TTCATCAGGAGCTTGCTGCATT,0.213
11,TTAAACTCTAGTGCGCTCCCAT,-0.237
